This passage reports outcome and AC50 results from PubChem BioAssay (EPA / NIEHS).

In assay [1] the target is Peroxisome proliferator-activated receptor gamma (Homo sapiens) (UniProt P37231). Description: OT_PPARg_PPARgSRC1_0480: Odyssey Thera (OT) 8-hour Protein-Complementation Assay for Peroxisome Proliferator-activated Receptor Gamma / SRC-1 Co-activator (AID 2283387; active = hit-call score of the fitted dose curve at least 0.9, where 1 is the maximum;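 note: nuclear to cytoplasmic split Venus YFP fluorescence ratio reporting PPARg SRC-1 interaction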). The method in brief:
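Protein-fragment complementation in HEK293T: Venus YFP halves (residues 1-158, 159-239, mutated to IFP1/IFP2) fused to PPARg/SRC-1. 8 h exposure; N/C ratio at 488 nm; DMSO negative control.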

The target is the same in assay [2]. Description: OT_PPARg_PPARgSRC1_1440: Odyssey Thera (OT) 24-hour Protein-Complementation Assay for Peroxisome Proliferator-activated Receptor Gamma/ SRC-1 Co-activator (AID 2283388; active = hit-call score of the fitted dose curve at least 0.9, where 1 is the maximum;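 note: nuclear to cytoplasmic ratio of reconstituted Venus YFP fluorescence in fixed imaged cells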). The method in brief: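 Protein-fragment complementation between PPARg and coactivator SRC-1 was measured by fluorescence imaging in transiently transfected HEK293T cells after 24 h treatment. Signal was quantified as N/C ratio in the 488 nm channel, with DMSO as negative control.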

Assay [3] is described as follows: CEETOX_H295R_11DCORT: CeeTox H295R High-throughput Steroidogenesis Assay for 11-Deoxycortisol (11DCORT) (AID 2283432).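 For AC50: 11-deoxycortisol secreted into the medium measured by LC-MS/MS.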 As to conditions: actives raise or lower the signal. The method in brief: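 Adrenal carcinoma line H295R, run per OECD 456 with minor changes, was forskolin-stimulated (10 uM, 48 h) before a 48 h chemical exposure at 0.1% DMSO. Secreted 11-deoxycortisol was quantified by HPLC-MS/MS.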

Assay [4] can be described thus: CEETOX_H295R_OHPREG: CeeTox H295R High-throughput Steroidogenesis Assay for OH-Pregnenolone (OHPREG) (AID 2283434). As to conditions: actives raise or lower the signal. The method in brief: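 Secreted 17alpha-hydroxypregnenolone measured by HPLC-MS/MS after liquid-liquid extraction. Human adrenal H295R cells received 48 h forskolin (10 uM) stimulation before 48 h chemical exposure at 0.1% final DMSO; MTT viability in same wells; bidirectional fit against DMSO.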

The nature of assay [5]: CEETOX_H295R_CORTIC: CeeTox H295R High-throughput Steroidogenesis Assay for Corticosterone (CORTIC) (AID 2283437). Particulars: actives raise or lower the signal. The method in brief: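 Medium corticosterone was quantified by tandem mass spectrometry following 48 hours of chemical exposure (0.1% DMSO) in human H295R cells previously stimulated 48 hours with 10 uM forskolin. Viability checked by MTT; chemicals diluted and retested when viability fell below 70%.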

Assay [6] is described as follows: CEETOX_H295R_CORTISOL: CeeTox H295R High-throughput Steroidogenesis Assay for Cortisol (AID 2283438).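 Note: cortisol secreted into medium quantified by LC-MS/MS.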 Particulars: actives raise or lower the signal. The method in brief: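 Read-out: cortisol in culture medium by reverse-phase C18 HPLC with ESI-positive tandem MS, after MTBE liquid-liquid extraction. Cells: human adrenal H295R, forskolin-primed (10 uM, 48 h) before 48 h chemical exposure in 0.1% DMSO.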

The nature of assay [7]: CEETOX_H295R_DOC: CeeTox H295R High-throughput Steroidogenesis Assay for DOC (AID 2283439). Particulars: actives raise or lower the signal. The method in brief: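 Human adrenocortical H295R cells, passages up to 10, received 10 uM forskolin for 48 h before chemical addition. After another 48 h exposure in 0.1% DMSO, secreted DOC was measured by LC-MS/MS, with gain or loss fitted against DMSO controls.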

Assay [8] can be described thus: CEETOX_H295R_ESTRADIOL: CeeTox H295R High-throughput Steroidogenesis Assay for Estradiol (AID 2283440).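 Note: estradiol secreted into medium quantified by LC-MS/MS after dansyl derivatisation.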 Particulars: actives raise or lower the signal. The method in brief:
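Estradiol secreted into the medium was measured by tandem mass spectrometry after liquid-liquid extraction and dansylation. Human H295R cells had been forskolin-primed (10 uM, 48 h) before a 48 h chemical exposure with 0.1% DMSO.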

A short description of assay [9]: CEETOX_H295R_PROG: CeeTox H295R High-throughput Steroidogenesis Assay for Progesterone (PROG) (AID 2283442). As to conditions: actives raise or lower the signal. The method in brief:
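Steps: seed H295R cells and let them adhere overnight; prime 48 h with 10 uM forskolin; dose with compound in DMSO at 0.1% final for 48 h; extract medium steroids with MTBE; measure progesterone by LC-MS/MS. MTT viability was run in the same wells.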

Read-out in assay [10]: Tumor necrosis factor receptor superfamily member 6 (Homo sapiens) (UniProt P25445)
Description: LTEA_HepaRG_FAS: Life Technologies and Expression Analysis (LTEA) Assay for Fas cell surface death receptor (FAS) using HepaRG (AID 2283447). As to conditions: mRNA level, 48 h; actives raise or lower the signal. The method in brief:
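FAS transcript level was measured by TaqMan qRT-PCR against three housekeeping genes after 48 h chemical exposure. Cells were HepaRG, 0.5% DMSO vehicle, with a top concentration of 100 uM and half-log dilutions over eight points, in duplicate.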

Read-out in assay [11]: Fatty acid synthase (Homo sapiens) (UniProt P49327)
Description: LTEA_HepaRG_FASN: Life Technologies and Expression Analysis (LTEA) Assay for Fatty Acid Synthase (FASN) using HepaRG (AID 2283448).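 For AC50: differentiated human HepaRG liver cells in serum-free induction medium.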 As to conditions: mRNA level, 48 h; actives raise or lower the signal. The method in brief:
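HepaRG, 48 h exposure, 8-pt half-log series top 100 uM, 0.5% DMSO vehicle, duplicates. Readout: FASN transcript by Fluidigm qRT-PCR; housekeeping-normalized; bidirectional curve fit vs DMSO baseline.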

Read-out in assay [12]: Cyclin D2 (CCND2), CCND2 (gene 894)
Description: LTEA_HepaRG_CCND2: Life Technologies and Expression Analysis (LTEA) Assay for Cyclin D2 (CCND2) using HepaRG (AID 2283449). As to conditions: mRNA level, 48 h; actives raise or lower the signal. The method in brief:
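CCND2 transcript levels, quantified by qRT-PCR and normalised to three housekeeping genes, were fitted bidirectionally against 0.5% DMSO. HepaRG cultures were dosed 48 h in duplicate with an 8-point half-log series up to 100 uM.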

Read-out in assay [13]: Cyclin Dependent Kinase Inhibitor 1A (CDKN1A), CDKN1A (gene 1026)
Description: LTEA_HepaRG_CDKN1A: Life Technologies and Expression Analysis (LTEA) Assay for Cyclin Dependent Kinase Inhibitor 1A (CDKN1A) using HepaRG (AID 2283450). As to conditions: mRNA level, 48 h; actives raise or lower the signal. The method in brief:
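Read-out is CDKN1A mRNA by TaqMan qRT-PCR, normalized to three housekeeping genes and fitted in both directions against the DMSO baseline. Human HepaRG cells were treated 48 h with test chemicals up to 100 uM in half-log steps, 0.5% DMSO.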

Read-out in assay [14]: Cyclin D1 (CCND1), CCND1 (gene 595)
Description: LTEA_HepaRG_CCND1: Life Technologies and Expression Analysis (LTEA) Assay for Cyclin D1 (CCND1) using HepaRG (AID 2283451).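 For AC50: differentiated human HepaRG liver cells in serum-free induction medium; TaqMan qRT-PCR transcript level normalised to ACTB GAPDH and POLR2A housekeeping genes.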 Particulars: mRNA level, 48 h; actives raise or lower the signal. The method in brief: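 HepaRG plated 48 h, medium switched to serum-free induction medium, chemicals added in duplicate (top 100 uM, half-log steps, 0.5% DMSO) for 48 h, cells lysed, RNA measured by TaqMan qRT-PCR.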

Read-out in assay [15]: catalase (CAT), CAT (gene 847)
Description: LTEA_HepaRG_CAT: Life Technologies and Expression Analysis (LTEA) Assay for catalase (CAT) using HepaRG (AID 2283452).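 For AC50: TaqMan qRT-PCR signal normalized to ACTB GAPDH and POLR2A housekeeping genes.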 As to conditions: mRNA level, 48 h; actives raise or lower the signal. The method in brief: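 Expression of CAT was quantified by TaqMan qRT-PCR with ACTB/GAPDH/POLR2A normalization after 48 h chemical exposure of HepaRG. Eight-point half-log series, top 100 uM, in 0.5% DMSO; gain or loss fitted against vehicle.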

Read-out in assay [16]: flavin-containing dimethylaniline monooxygenases 3 (FMO3), FMO3 (gene 2328)
Description: LTEA_HepaRG_FMO3: Life Technologies and Expression Analysis (LTEA) Assay for flavin-containing dimethylaniline monooxygenases 3 (FMO3) using HepaRG (AID 2283453).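 For AC50: differentiated human HepaRG liver cells in serum-free induction medium; FMO3 transcript by TaqMan qRT-PCR normalized to ACTB GAPDH and POLR2A.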 Particulars: mRNA level, 48 h; actives raise or lower the signal. The method in brief:
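Eight-point concentration-response in serum-free HepaRG cultures (top 100 uM, 0.5% DMSO, 48 h). Read-out: FMO3 mRNA level normalized to three endogenous control genes, fitted bidirectionally versus vehicle.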

Read-out in assay [17]: Cytochrome P450 (CYP1A1), CYP1A1 (gene 1543)
Description: LTEA_HepaRG_CYP1A1: Life Technologies and Expression Analysis (LTEA) Assay for Cytochrome P450 (CYP1A1) using HepaRG (AID 2283454). Particulars: mRNA level, 48 h; actives raise or lower the signal. The method in brief: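 HepaRG, 48 h post-plating switched to serum-free induction medium; 8-pt conc-response (top 100 uM, half-log, 0.5% DMSO), duplicates, 48 h. Lysis in RLT, TaqMan qRT-PCR for CYP1A1; gain or loss vs DMSO.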

Read-out in assay [18]: CFLAR gene, CFLAR (gene 8837)
Description: LTEA_HepaRG_CFLAR: Life Technologies and Expression Analysis (LTEA) Assay for CFLAR gene using HepaRG (AID 2283455). Particulars: mRNA level, 48 h; actives raise or lower the signal. The method in brief:
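Transcript level by qRT-PCR (normalized to ACTB, GAPDH and POLR2A) after 48 h chemical exposure of HepaRG cells, top concentration 100 uM with half-log steps, 0.5% DMSO vehicle, duplicates; fitted bidirectionally against DMSO baseline.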

Results filed as inconclusive are left out. Some compounds were tested as several samples or in several runs, with calls that do not always agree. Calls of active or inactive are those of the source. Rule for the calls, unless noted: active = hit-call score of the fitted dose curve at least 0.9, where 1 is the maximum; inactive = score below 0.9.

Chain of Peroxisome proliferator-activated receptor gamma (Homo sapiens) (P37231 whole entry, looked up, the tested form may be a part): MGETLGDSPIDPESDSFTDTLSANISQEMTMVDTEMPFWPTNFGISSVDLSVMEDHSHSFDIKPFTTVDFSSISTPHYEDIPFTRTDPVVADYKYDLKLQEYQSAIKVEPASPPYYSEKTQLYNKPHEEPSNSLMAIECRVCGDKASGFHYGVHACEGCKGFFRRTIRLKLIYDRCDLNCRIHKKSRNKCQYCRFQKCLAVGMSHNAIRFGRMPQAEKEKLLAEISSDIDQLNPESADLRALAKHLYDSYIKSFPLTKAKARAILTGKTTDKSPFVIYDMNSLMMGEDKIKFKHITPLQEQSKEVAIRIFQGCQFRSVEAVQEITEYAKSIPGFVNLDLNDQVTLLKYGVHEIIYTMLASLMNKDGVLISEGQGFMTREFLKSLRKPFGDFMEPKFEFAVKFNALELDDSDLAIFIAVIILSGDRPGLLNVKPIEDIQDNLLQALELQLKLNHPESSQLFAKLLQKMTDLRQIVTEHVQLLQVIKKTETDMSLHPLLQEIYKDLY
Chain of Fatty acid synthase (Homo sapiens) (P49327 whole entry, looked up): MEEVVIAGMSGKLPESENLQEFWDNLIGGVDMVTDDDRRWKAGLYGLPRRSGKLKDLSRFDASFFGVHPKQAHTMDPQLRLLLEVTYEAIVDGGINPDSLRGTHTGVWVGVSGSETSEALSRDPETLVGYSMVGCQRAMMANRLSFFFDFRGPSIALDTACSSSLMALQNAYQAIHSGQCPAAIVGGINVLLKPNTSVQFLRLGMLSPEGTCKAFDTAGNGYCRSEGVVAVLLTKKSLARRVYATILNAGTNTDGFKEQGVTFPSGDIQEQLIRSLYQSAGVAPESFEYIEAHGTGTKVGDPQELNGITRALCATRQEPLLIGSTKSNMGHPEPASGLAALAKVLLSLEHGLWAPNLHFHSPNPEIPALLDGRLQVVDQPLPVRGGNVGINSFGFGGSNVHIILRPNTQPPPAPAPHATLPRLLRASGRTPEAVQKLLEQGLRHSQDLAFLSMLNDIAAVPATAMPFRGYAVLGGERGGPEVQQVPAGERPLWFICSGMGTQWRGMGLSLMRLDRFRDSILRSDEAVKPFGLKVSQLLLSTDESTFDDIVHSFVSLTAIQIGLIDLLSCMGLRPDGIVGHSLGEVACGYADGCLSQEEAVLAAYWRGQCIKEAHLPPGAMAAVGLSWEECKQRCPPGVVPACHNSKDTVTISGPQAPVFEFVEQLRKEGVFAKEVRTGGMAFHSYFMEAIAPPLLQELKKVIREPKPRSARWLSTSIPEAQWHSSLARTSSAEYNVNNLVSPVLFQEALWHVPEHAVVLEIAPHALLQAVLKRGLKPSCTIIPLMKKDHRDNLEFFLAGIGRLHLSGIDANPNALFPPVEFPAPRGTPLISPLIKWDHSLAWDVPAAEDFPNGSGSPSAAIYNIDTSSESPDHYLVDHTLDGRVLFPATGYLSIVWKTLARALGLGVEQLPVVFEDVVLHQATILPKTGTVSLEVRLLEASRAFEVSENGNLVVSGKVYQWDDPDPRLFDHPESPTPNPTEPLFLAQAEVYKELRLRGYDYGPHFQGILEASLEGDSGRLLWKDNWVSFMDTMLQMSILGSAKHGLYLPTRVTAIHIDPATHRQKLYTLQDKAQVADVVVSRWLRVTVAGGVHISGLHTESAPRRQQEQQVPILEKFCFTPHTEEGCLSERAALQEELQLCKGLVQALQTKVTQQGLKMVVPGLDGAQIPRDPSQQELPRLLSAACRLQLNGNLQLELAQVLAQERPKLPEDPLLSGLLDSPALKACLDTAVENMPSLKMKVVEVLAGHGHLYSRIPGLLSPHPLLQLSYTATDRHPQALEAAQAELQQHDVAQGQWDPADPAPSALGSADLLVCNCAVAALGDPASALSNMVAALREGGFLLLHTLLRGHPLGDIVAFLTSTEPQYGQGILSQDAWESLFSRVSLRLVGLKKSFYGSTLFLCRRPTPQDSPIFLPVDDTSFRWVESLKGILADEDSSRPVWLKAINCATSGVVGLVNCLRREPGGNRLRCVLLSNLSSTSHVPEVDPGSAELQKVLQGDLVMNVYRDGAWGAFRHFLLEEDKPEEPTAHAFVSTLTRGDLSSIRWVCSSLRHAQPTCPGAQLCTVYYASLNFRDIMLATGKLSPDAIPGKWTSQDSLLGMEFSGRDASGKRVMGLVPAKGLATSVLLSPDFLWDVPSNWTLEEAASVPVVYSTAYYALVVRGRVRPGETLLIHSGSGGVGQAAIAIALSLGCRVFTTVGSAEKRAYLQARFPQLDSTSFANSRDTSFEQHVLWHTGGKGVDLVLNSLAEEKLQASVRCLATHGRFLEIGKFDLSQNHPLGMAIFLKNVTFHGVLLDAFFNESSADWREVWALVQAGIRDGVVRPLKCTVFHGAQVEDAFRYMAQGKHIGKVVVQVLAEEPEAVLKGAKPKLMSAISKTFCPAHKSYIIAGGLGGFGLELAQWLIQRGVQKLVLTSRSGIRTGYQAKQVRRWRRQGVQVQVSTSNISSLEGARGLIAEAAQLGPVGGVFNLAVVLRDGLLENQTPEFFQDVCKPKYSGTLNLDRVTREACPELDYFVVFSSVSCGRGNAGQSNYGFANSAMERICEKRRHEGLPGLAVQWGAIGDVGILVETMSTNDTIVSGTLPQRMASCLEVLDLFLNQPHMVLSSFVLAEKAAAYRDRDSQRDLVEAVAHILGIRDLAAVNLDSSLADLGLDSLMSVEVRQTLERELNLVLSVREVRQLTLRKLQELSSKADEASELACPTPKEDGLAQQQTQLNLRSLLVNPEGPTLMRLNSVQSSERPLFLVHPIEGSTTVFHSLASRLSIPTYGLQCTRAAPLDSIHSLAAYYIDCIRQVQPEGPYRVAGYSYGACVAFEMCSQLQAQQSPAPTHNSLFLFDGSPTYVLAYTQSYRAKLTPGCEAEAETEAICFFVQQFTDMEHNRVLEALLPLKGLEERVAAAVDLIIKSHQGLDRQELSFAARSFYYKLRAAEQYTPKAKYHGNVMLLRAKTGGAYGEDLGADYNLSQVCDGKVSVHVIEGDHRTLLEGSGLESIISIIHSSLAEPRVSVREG

For the compound `Cc1ccc2ccccc2c1C`, the result in [1] and in assay [2] was inactive.
The term AC50 denotes the concentration at which the activity in the assay is half-maximal. Regarding `CCOP(=S)(OCC)SCSP(=S)(OCC)OCC`, the call in assay [1], in [2], in assay [5], in assay [6], in assay [8] and in assay [10] was inactive. In addition, the compound was called inactive in assay [12], in assay [13], in assay [14], in assay [15], in assay [16] and in [18]. The AC50 is 18.6 µM (active) in assay [3]; 14.9 µM (active) in assay [4]; 1.37 µM (active) in [7]; 4.53 µM (active) in [9]; 90.8 µM (active) in [11]; 33.1 µM (active) in assay [17].
`C=CC#N`: the outcome in assay [1] and in assay [2] was inactive.
`CC1(C)Cc2cccc(O)c2O1`: the result in assay [1] and in assay [2] was inactive.
Take `C1CCC(NC2CCCCC2)CC1`: the call in [1], in assay [2], in assay [3], in [4], in [5] and in assay [6] was inactive. Also, the result in assay [7] was inactive. Further, the AC50 in [9] was 12.7 µM (active).
For the compound `CC(C)(OO)c1ccccc1`, the call in assay [1], in assay [2], in [10], in [11], in assay [12] and in [13] was inactive. Also, the outcome in assay [14], in assay [15], in assay [16] and in assay [18] was inactive. In addition, in [17], the AC50 is 65.7 µM (active).
Turning to `CC(C)(c1ccc(OCC2CO2)cc1)c1ccc(OCC2CO2)cc1` (stereo not drawn), the outcome in [1] and in assay [2] was inactive.
On to `C=C(C)C(=O)[O][Sn]([CH2]CCC)([CH2]CCC)[CH2]CCC`, for which the outcome in [1], in assay [2], in [11], in assay [12], in [13] and in [14] was inactive. Moreover, the outcome in assay [15] was inactive. Further, the AC50 is 0.0287 µM (active) in [2], 74.9 µM (active) in assay [16], 2.87 µM (active) in assay [17] and 4.03 µM (active) in assay [18].
As for `O=C(Nc1ccc2[nH]ccc2c1)c1cc2cc(F)ccc2n1Cc1cccc(F)c1`, the result in assay [1], in assay [2], in [5], in assay [8], in assay [10] and in assay [13] was inactive. Further, the outcome in assay [18] was inactive. In addition, the AC50 in assay [3] is 3.48 µM (active); in assay [4] it was 1.11 µM (active); in [6] it was 4.26 µM (active); in [7], 0.522 µM (active); in assay [9], 4.84 µM (active); in assay [11] it was 24.3 µM (active). Moreover, the AC50 in [14] was 39.5 µM (active); in assay [15], 25.1 µM (active); in [16] it was 26.3 µM (active); in [17] it was 91.7 µM (active).
